Results: PubChem BioAssay (Tox21)
Records with an inconclusive call do not appear. Active and inactive are the calls of the source. The call rests on the fitted dose curve; in most records, active means well fitted inhibition curve with a large enough effect in the signal ratio in the repeat runs, with a control signal flat; inconclusive means weak or mixed curves, or effect the other way; inactive means flat fitted curve, though single readings scatter; the % refers to the signal ratio.

target: D(2) dopamine receptor (Homo sapiens) (UniProt P14416); experiment: Dopamine D2 receptor (DRD2) small molecule antagonists, cell-based qHTS assay (AID 1963595); conditions: HEK293-DRD2 cAMP HTRF antagonist mode; series mostly up to 92.4 µM; activity change, negative = inhibition: at the top concentration
From the text: National Center for Advancing Translational Sciences [NCATS]
Division of Preclinical Innovation [DPI]
U.S. Environmental Protection Agency [EPA]
National Institutes of Environmental Health Sciences [NIEHS]
National Toxicology Program [NTP]
U.S. Food and Drug Administration [FDA]
DRD2 is the D2 subtype of the dopamine receptor, which is coupled to Gi subtype of G protein-coupled receptor. This G protein-coupled receptor inhibits adenylyl cyclase activity. The DRD2-HEK293 cell line stably expressing D2 dopamine receptor can be used for screening agonists and antagonists of interactions between D2 and its ligands. The Hek293-DRD2 cAMP assay is based on HTRF technology. It measures changes of cAMP accumulation in response to Gi coupled GPCR activation or inhibition.
Tox21 Assay Protocol Summary:
DRD2-Hek293 cells were dispensed at 600 cells/3uL/well in 1536-well white plates using a Multidrop Dispenser. After the assay plates were incubated at a 37 C/5% CO2 incubator for 24 h, 1 uL of Ro20-1724 at final concentration of 0.1 mM was transferred to the assay plate by a Flying Reagent Dispenser. Following Ro20-1724 addition, 23 nL of compound dissolved in DMSO, positive controls or DMSO only was added to the assay plates via Wako pintool station. The assay plates were incubated at room temperature for 10 min. Next, 1 uL of mixture of NKH477 (final concentration at 200 nM) and quinpirole (final concentration at 12 nM) was added into the plates. After the assay plates were incubated at room temperature for an additional 30 min, 2.5 ul/well of cAMP-d2 and 2.5 ul/well of anti-cAMP-cryptate were added respectively into the assay plates using a Flying Reagent Dispenser. The plates were incubated at room temperature for 1 h. The fluorescence intensity in the plates was measured at 340 nm excitation and 665 & 620 nm emission by an Envision plate reader.
On the % scale 0 is the no-effect control and ±100 the full control effect.

Sequence of D(2) dopamine receptor (Homo sapiens) (P14416 whole entry, looked up): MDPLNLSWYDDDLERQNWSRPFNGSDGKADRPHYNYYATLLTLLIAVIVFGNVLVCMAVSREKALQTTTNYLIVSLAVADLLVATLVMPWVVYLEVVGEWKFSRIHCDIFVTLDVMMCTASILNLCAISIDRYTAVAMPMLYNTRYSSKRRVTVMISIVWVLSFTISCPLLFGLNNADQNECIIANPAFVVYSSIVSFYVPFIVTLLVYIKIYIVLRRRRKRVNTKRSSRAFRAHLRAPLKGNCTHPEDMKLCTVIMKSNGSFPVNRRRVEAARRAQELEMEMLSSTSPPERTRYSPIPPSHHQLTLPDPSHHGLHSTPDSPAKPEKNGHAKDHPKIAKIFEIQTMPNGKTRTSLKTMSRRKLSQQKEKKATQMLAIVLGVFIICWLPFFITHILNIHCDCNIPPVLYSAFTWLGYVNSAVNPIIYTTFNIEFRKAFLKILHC

Compound | activity change, negative = inhibition | Potency
CC(C(=O)c1ccccc1)N(C)C (stereo not given) | -1.99% [at 42.5 µM] (inactive) | –
COC[C@@H](NC(C)=O)C(=O)NCc1ccccc1 | 10.5% [at 42.5 µM] (inactive) | –
CN1C(=O)CN=C(c2ccccc2)c2cc(Cl)ccc21 | – | inactive
O=C(Nc1ccc(Br)cc1)c1cc(Br)cc(Br)c1O | – | inactive
CCCC[n+]1cccc(C)c1 | – | inactive
CCOC(=O)c1cncn1C(C)c1ccccc1 (stereo not given) | -0.0915% [at 42.5 µM] (inactive) | –
CC(C)(C)C(=O)CCl | – | inactive
Clc1ccc(C(c2ccc(Cl)cc2)C(Cl)(Cl)Cl)cc1 | -27.2% (inactive) | –
CC1(C)C(C=C(Cl)Cl)C1C(=O)OC(C#N)c1ccc(F)c(Oc2ccccc2)c1 (stereo not given) | 2.81% (inactive) | –
CCN(Cc1ccc(Cl)nc1)/C(=C/[N+](=O)[O-])NC | 24.1% [at 42.5 µM] (inactive) | –
C=CCN1CC[C@]23CCCC[C@H]2[C@H]1Cc1ccc(O)cc13 | -6.72% [at 42.5 µM] (inactive) | –
CCCC1CCCCN1 (stereo not given) | 5.97% [at 42.5 µM] (inactive) | –
Cc1coc2c1CCC(C)C2 (stereo not given) | -3.4% (inactive) | –
COC(=O)C(Br)CBr (stereo not given) | -6.27% (inactive) | –
CN=C=O | -3.17% (inactive) | –
C[C@]12CCC(=O)C=C1CC[C@@H]1[C@@H]2CC[C@]2(C)C(=O)CC[C@@H]12 | – | inactive
CC(C)C(C)(N)C#N (stereo not given) | 2.85% (inactive) | –
CC(Cl)CCl (stereo not given) | -1.13% (inactive) | –
O=P1(NCCCl)OCCCN1CCCl (stereo not given) | – | inactive
CCCCCCC#N | 0.135% (inactive) | –

Compound | activity change, negative = inhibition | Potency
CN(C)C(=S)S | – | inactive
CNC(C)(C)Cc1ccccc1 | -3.42% [at 42.5 µM] (inactive) | –
CCCCCCCCCCCCn1cc[n+](C)c1 | – | inactive
O=C(O)C(F)(F)C(F)(F)C(F)(F)C(F)(F)C(F)(F)C(F)(F)C(F)(F)C(F)(F)F | 3.8% (inactive) | –
O=P(OCCCl)(OCCCl)OCCCl | – | inactive
Cc1ccc(-c2nc3ccc(C)cn3c2CC(=O)N(C)C)cc1 | -0.826% [at 42.5 µM] (inactive) | –
CCCCC(CC)CO[N+](=O)[O-] (stereo not given) | 4.58% (inactive) | –
CCCN(CCC)c1c([N+](=O)[O-])cc(C(C)C)cc1[N+](=O)[O-] | – | inactive
C=CC1CC=CCC1 (stereo not given) | -4.06% (inactive) | –
O=C(O)C(Cl)(Cl)Br | -0.528% (inactive) | –
Brc1c(Br)c(Br)c(Br)c(Br)c1Br | -0.734% [at 8.38 µM] (inactive) | –
ClC(Cl)c1ccccc1 | – | inactive
CC[N+](=O)[O-] | – | inactive
CC(C=O)Cc1ccc2c(c1)OCO2 (stereo not given) | 23.4% (inactive) | –
C[C@H]1C(=O)O[C@@H]2CCN3CC=C(COC(=O)[C@](C)(O)[C@]1(C)O)[C@H]23 | – | inactive
CC(C)(C)C(O)(CCc1ccc(Cl)cc1)Cn1cncn1 (stereo not given) | – | inactive
S=c1[nH]c2ccccc2[nH]1 | 4.97% (inactive) | –
c1ccc2c(c1)-c1cccc3cccc-2c13 | 4.65% (inactive) | –
CC(C)CCCCCOC(=O)c1ccccc1C(=O)OCCCCCC(C)C | 4.41% (inactive) | –
O=C(O)C(F)(F)C(F)(F)C(F)(F)C(F)(F)C(F)(F)C(F)(F)C(F)(F)C(F)(F)C(F)(F)C(F)(F)F | 0.385% (inactive) | –
